Among the data in PubChem BioAssay (EPA / NIEHS) are AC50 and outcome values, retold here.

“And” between values parts separate entries of the source, which are not always exact repeats. Equal entries are not always repeated. Records with an inconclusive call do not appear. Some compounds were tested as several samples or in several runs, with calls that do not always agree. The source made the active and inactive calls. Rule for the calls: active = hit-call score of the fitted dose curve at least 0.9, where 1 is the maximum; inconclusive = response in the unintended direction; inactive = score below 0.9.

In assay [1] the target is zebrafish Estrogen Receptor (ER1), esr1 (gene 259252) (UniProt P57717). The assay can be described thus: ATG_zfER1_XSP2: Attagene TRANS-FACTORIAL Multi-Species (XSP2) HepG2 Assay for zebrafish Estrogen Receptor (ER1) (AID 2283816). The method, boiled down: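 HepG2 cells transiently transfected with a GAL4-UAS reporter and a chimeric zebrafish ER1-Gal4 construct, dosed 24 h. Reporter mRNA quantified by RT-PCR, labelling, HpaI digestion and capillary electrophoresis, relative to DMSO.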

In assay [2] the target is chicken Estrogen Receptor (ERa), ESR1 (gene 396099) (UniProt P06212). The assay can be described thus: ATG_chERa_XSP2: Attagene TRANS-FACTORIAL Multi-Species (XSP2) HepG2 Assay for chicken Estrogen Receptor (ERa) (AID 2283817).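 Note: actives raise reporter signal above DMSO so AC50 reflects ER activation.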 The method, boiled down:
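Transient MRTU transfection of HepG2 → 24 h chemical dosing → TriZol RNA, oligo(dT) RT → PCR, 6-FAM primer extension, HpaI digest → CE quantitation of chicken ERa-Gal4-driven reporter mRNA. Positive direction vs DMSO.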

The test system of assay [3] is zebrafish Estrogen Receptor (ER2a), gene 317734. The assay can be described thus: ATG_zfER2a_XSP2: Attagene TRANS-FACTORIAL Multi-Species (XSP2) HepG2 Assay for zebrafish Estrogen Receptor (ER2a) (AID 2283818).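 Note: hits raise reporter mRNA so AC50 reflects activation of zebrafish ER2a.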 A digest of the protocol:
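HepG2 cells transiently transfected with GAL4-UAS reporter units and chimeric zebrafish ER2a-Gal4, exposed 24 h; medium contains 3 nM 6-alpha-fluorotestosterone and 1.5 nM norgestrel. Reporter mRNA quantified by RT-PCR, HpaI digestion, capillary electrophoresis; gain versus DMSO.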

Assay [4] deals with frog Estrogen Receptor (ER), gene 398734. The assay can be described thus: ATG_frER1_XSP2: Attagene TRANS-FACTORIAL Multi-Species (XSP2) HepG2 Assay for frog Estrogen Receptor (ER) (AID 2283821).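 Note: hits raise reporter mRNA above DMSO baseline so potency means agonist or activator.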 A digest of the protocol: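 Steps: transfect HepG2 with multiple reporter transcription units; treat with chemical for 24 h; isolate RNA, reverse-transcribe, PCR-amplify, label with 6-FAM, digest with HpaI; resolve fragments by capillary electrophoresis. Signal is scored against DMSO.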

Assay [5] is described as follows: ATG_M_19_XSP2: Attagene TRANS-FACTORIAL Multi-Species (XSP2) HepG2 Assay for M32 Transcription Factor (Internal Marker) (AID 2283822). A digest of the protocol:
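Internal background marker in a multi-species nuclear receptor TRANS panel: transfected HepG2 cells exposed 24 h, with 3 nM 6-alpha-fluorotestosterone and 1.5 nM norgestrel present. Readout is RT-PCR of reporter transcripts resolved by capillary electrophoresis, gain-of-signal versus DMSO.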

The test system of assay [6] is zebrafish Estrogen Receptor (ER2b), gene 317733. Kind of assay: ATG_zfER2b_XSP2: Attagene TRANS-FACTORIAL Multi-Species (XSP2) HepG2 Assay for zebrafish Estrogen Receptor (ER2b) (AID 2283823).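 Note: fitted upward as reporter gain over DMSO so potency reflects activation.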 A digest of the protocol:
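HepG2 human liver cells transiently transfected with multiplexed GAL4-UAS reporter units expressing chimeric NR-Gal4 proteins; compounds dosed for 24 h. Reporter mRNA quantified by RT-PCR, 6-FAM labelling and capillary electrophoresis; gain-of-signal fitted against DMSO baseline.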

Assay [7] concerns the target Estrogen receptor (Homo sapiens) (UniProt P03372). Kind of assay: ATG_hERa_XSP2: Attagene TRANS-FACTORIAL Multi-Species (XSP2) HepG2 Assay for human Estrogen Receptor (ERa) (AID 2283827). The method, boiled down:
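HepG2 cells transiently transfected with multiplexed GAL4-UAS reporters driven by chimeric receptor-Gal4 proteins, dosed 24 h with 3 nM 6-alpha-fluorotestosterone and 1.5 nM norgestrel present. Reporter mRNA by RT-PCR and capillary electrophoresis; gain-of-signal fit versus DMSO.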

For assay [8], the system named is frog Estrogen Receptor (ER2), gene 100174814. Kind of assay: ATG_frER2_XSP2: Attagene TRANS-FACTORIAL Multi-Species (XSP2) HepG2 Assay for frog Estrogen Receptor (ER2) (AID 2283828). A digest of the protocol: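 Multiplexed transactivation in HepG2: frog estrogen receptor fused to Gal4 drives a UAS reporter. Signal is reporter mRNA after 24 h treatment.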
For assay [9], the system named is chicken Androgen Receptor (AR), gene 422165. The assay can be described thus: ATG_chAR_XSP2: Attagene TRANS-FACTORIAL Multi-Species (XSP2) HepG2 Assay for chicken Androgen Receptor (AR) (AID 2283819).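 Note: hits raise reporter mRNA above DMSO so potency is for activation.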 The method, boiled down:
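HepG2 cells transiently transfected with chicken AR–GAL4 chimeric reporter constructs, stimulated with 3 nM 6-alpha-fluorotestosterone plus 1.5 nM norgestrel, dosed 24 h. Reporter mRNA quantified by RT-PCR and capillary electrophoresis; gain of signal fitted versus DMSO.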

Assay [10] has as its system frog Androgen Receptor (AR), gene 399456. The assay can be described thus: ATG_frAR_XSP2: Attagene TRANS-FACTORIAL Multi-Species (XSP2) HepG2 Assay for frog Androgen Receptor (AR) (AID 2283824).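 Note: actives raise reporter signal above DMSO so AC50 reflects agonist-like induction.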 The method, boiled down:
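HepG2 cells transiently transfected with GAL4-UAS reporter units and frog (Xenopus laevis) AR-Gal4 chimera; reporter mRNA measured 24 h after dosing by RT-PCR and capillary electrophoresis. Gain of signal fitted relative to DMSO baseline.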

Chain of zebrafish Estrogen Receptor (ER1), esr1 (gene 259252) (P57717 whole entry, looked up, the tested form may be a part): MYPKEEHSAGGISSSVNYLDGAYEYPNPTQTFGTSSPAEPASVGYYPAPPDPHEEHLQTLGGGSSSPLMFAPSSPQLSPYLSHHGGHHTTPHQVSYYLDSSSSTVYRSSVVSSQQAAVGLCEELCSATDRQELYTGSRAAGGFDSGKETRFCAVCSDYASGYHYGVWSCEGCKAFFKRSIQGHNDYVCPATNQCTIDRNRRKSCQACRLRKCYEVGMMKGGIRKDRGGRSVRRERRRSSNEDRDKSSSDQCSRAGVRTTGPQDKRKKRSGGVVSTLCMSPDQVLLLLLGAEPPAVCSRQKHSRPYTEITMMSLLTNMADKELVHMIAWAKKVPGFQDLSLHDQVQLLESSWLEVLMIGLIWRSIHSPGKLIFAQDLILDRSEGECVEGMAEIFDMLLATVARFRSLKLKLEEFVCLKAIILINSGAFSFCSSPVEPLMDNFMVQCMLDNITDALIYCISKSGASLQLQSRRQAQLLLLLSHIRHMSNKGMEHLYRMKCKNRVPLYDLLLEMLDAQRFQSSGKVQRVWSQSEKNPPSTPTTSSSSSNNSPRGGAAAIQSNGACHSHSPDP
Chain of Estrogen receptor (Homo sapiens) (P03372 whole entry, looked up, the tested form may be a part): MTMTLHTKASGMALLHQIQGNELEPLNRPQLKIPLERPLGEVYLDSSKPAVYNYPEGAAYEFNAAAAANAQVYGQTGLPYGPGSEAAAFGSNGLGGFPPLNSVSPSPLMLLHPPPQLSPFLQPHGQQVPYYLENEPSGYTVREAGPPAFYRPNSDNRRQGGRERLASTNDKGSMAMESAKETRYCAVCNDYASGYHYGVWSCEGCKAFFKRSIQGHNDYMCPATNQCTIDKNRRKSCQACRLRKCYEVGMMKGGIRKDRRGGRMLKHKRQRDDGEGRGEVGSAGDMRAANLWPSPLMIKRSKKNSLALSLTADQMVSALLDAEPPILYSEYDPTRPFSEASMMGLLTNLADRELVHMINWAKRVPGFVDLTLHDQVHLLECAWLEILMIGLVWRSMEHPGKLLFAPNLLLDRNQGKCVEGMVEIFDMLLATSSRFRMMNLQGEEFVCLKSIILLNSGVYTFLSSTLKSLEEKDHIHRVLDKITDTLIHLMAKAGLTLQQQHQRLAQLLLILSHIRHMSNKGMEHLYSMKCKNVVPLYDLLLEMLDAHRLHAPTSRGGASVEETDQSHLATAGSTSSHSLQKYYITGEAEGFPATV
Chain of chicken Estrogen Receptor (ERa), ESR1 (gene 396099) (P06212 whole entry, looked up, the tested form may be a part): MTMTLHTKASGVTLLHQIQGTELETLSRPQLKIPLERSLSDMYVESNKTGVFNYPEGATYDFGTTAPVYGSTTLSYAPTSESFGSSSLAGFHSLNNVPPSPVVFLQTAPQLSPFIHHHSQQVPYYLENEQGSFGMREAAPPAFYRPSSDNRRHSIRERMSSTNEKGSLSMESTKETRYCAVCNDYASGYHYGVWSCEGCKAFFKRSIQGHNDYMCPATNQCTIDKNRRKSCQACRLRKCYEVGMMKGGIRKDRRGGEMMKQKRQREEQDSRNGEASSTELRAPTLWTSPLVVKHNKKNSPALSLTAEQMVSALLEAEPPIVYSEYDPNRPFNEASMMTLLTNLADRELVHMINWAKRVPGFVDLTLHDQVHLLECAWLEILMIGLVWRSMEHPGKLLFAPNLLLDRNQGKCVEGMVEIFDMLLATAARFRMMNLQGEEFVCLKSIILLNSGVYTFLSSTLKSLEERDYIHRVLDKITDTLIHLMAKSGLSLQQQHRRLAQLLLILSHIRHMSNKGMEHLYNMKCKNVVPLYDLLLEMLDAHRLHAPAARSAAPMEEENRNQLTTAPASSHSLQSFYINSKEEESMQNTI

Turning to `COC(=O)c1c(C)cc(O)c(C)c1O`, the AC50 (commonly the concentration giving half of the maximal activity seen) is 27.5 µM (active) in assay [1]; 19.8 µM (active) and 28.8 µM (active) in assay [2]; 7.57 µM (active) and 27.3 µM (active) in assay [3]; 12.1 µM (active) and 17.5 µM (active) in assay [4]; 39.7 µM (active) and 71.2 µM (active) in assay [6]; 10.5 µM (active) and 53.7 µM (active) in assay [7]. Moreover, the AC50 in assay [8] is 27.7 µM (active) and 27.2 µM (active). Also, the outcome in assay [1] and in [5] was inactive.

As to `O=C(c1ccc(O)cc1)c1ccc(O)cc1O`, the AC50 in assay [1] is 4.75 µM (active); in [2], 3.03 µM (active); in assay [3] it was 2.27 µM (active); in assay [9], 10 µM (active); in assay [4], 3.84 µM (active); in assay [6], 3.62 µM (active). In addition, the values for the AC50 in [7] and in assay [8] were 3.48 µM (active) and 2.54 µM (active), respectively. In addition, the compound was classed as inactive in assay [10].
